For 2 molecules, outcome and AC50 results are on record in PubChem BioAssay (EPA / NIEHS).

Broadly, the AC50 is the midpoint of the concentration-response curve, whichever way the signal moves.

Where “and” joins values, the source holds several entries; their conditions need not be identical. Equal values may be shown once. Where a structure was tested more than once in an assay, its records may differ in their call. Calls of active or inactive are those of the source. How the source made its calls: active means hit-call score of the fitted dose curve at least 0.9, where 1 is the maximum; inactive means score below 0.9.

What all share (conditions): mRNA level, 48 h; actives raise or lower the signal
Read-out in experiment [1]: Bcl-2 (BAX) gene, BAX (gene 581)
Kind of experiment: LTEA_HepaRG_BAX: Life Technologies and Expression Analysis (LTEA) Assay for Bcl-2 (BAX) gene using HepaRG (AID 2283470). A digest of the protocol:
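Gene expression measured by Fluidigm qRT-PCR with three housekeeping genes for normalisation. HepaRG cells, plated 48 h beforehand, treated 48 h at up to 100 uM (8-point, half-log) in 0.5% DMSO. Bidirectional fitting versus DMSO.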

Read-out in experiment [2]: adenosine kinase (ADK) gene, ADK (gene 132)
Put plainly: LTEA_HepaRG_ADK: Life Technologies and Expression Analysis (LTEA) Assay for adenosine kinase (ADK) gene using HepaRG (AID 2283471). The method in brief: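 Read-out is ADK transcript level measured by qRT-PCR and normalised to three housekeeping genes. Cells are human HepaRG, dosed for 48 h at up to 100 uM in 0.5% DMSO. Gain or loss of signal is fitted against DMSO controls.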

Read-out in experiment [3]: Alpha-fetoprotein (AFP) gene, AFP (gene 174)
Kind of experiment: LTEA_HepaRG_AFP: Life Technologies and Expression Analysis (LTEA) Assay for Alpha-fetoprotein (AFP) gene using HepaRG (AID 2283472). The method in brief: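 AFP transcript measured by TaqMan qRT-PCR with three housekeeping genes for normalization, after 48 h chemical treatment of HepaRG cells (top 100 uM, half-log steps, 0.5% DMSO). Gain or loss fitted against vehicle.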

Read-out in a further experiment: BCL2L11 (gene 10018)
Put plainly: LTEA_HepaRG_BCL2L11: Life Technologies and Expression Analysis (LTEA) Assay for Bcl-2 (BCL2L11) gene using HepaRG (AID 2283473). The method in brief:
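Differentiated human HepaRG cells were exposed 48 h in serum-free induction medium to eight half-log concentrations up to 100 uM in 0.5% DMSO, in duplicate. BCL2L11 mRNA was quantified by TaqMan qRT-PCR, normalized to ACTB, GAPDH and POLR2A; induction or repression fitted versus DMSO.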

Read-out in experiment [4]: Bcl-2 (BID) gene, BID (gene 637)
Put plainly: LTEA_HepaRG_BID: Life Technologies and Expression Analysis (LTEA) Assay for Bcl-2 (BID) gene using HepaRG (AID 2283476). The method in brief: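 Duplicate 48 h treatments of HepaRG cells in serum-free induction medium spanned 100 uM downward in half-log steps, 0.5% DMSO. Transcript change quantified by qRT-PCR against three housekeeping genes, fitted up or down versus DMSO.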

Read-out in experiment [5]: Cytochrome P450 (CYP24A1), CYP24A1 (gene 1591)
Put plainly: LTEA_HepaRG_CYP24A1: Life Technologies and Expression Analysis (LTEA) Assay for Cytochrome P450 (CYP24A1) using HepaRG (AID 2283478). A digest of the protocol:
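HepaRG cells plated 48 h, then exposed in duplicate in serum-free induction medium for 48 h to 8-point half-log series from 100 uM in 0.5% DMSO. CYP24A1 mRNA by Fluidigm qRT-PCR, normalized to ACTB, GAPDH, POLR2A; bidirectional fit versus DMSO.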

Read-out in experiment [6]: cysteine-aspartic acid protease (CASP8), CASP8 (gene 841)
Kind of experiment: LTEA_HepaRG_CASP8: Life Technologies and Expression Analysis (LTEA) Assay for cysteine-aspartic acid protease (CASP8) using HepaRG (AID 2283480). A digest of the protocol: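 qRT-PCR readout of CASP8 mRNA, normalized to three housekeeping genes, after 48 h chemical exposure of HepaRG cells; 8-point half-log series, top 100 uM, 0.5% DMSO vehicle. Bidirectional curve fitting against DMSO baseline.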

Read-out in experiment [7]: Cytochrome P450 (CYP2B6), CYP2B6 (gene 1555)
Put plainly: LTEA_HepaRG_CYP2B6: Life Technologies and Expression Analysis (LTEA) Assay for Cytochrome P450 (CYP2B6) using HepaRG (AID 2283481). A digest of the protocol:
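Differentiated human HepaRG cells in serum-free induction medium, dosed in duplicate for 48 h over 8 half-log concentrations topping at 100 uM (0.5% DMSO). CYP2B6 mRNA measured by TaqMan qRT-PCR, normalized to ACTB, GAPDH, POLR2A; bidirectional fit versus DMSO.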

Read-out in experiment [8]: Cytochrome P450 2C19 (Homo sapiens) (UniProt P33261)
Kind of experiment: LTEA_HepaRG_CYP2C19: Life Technologies and Expression Analysis (LTEA) Assay for CYP2C19 using HepaRG (AID 2283482). A digest of the protocol:
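Differentiated HepaRG cells in serum-free induction medium exposed 48 h in duplicate, 8 concentrations from 100 uM by half-log steps in 0.5% DMSO. CYP2C19 mRNA measured by TaqMan qRT-PCR, normalized to ACTB, GAPDH, POLR2A. Bidirectional fit versus DMSO.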

Read-out in a further experiment: CYP2C8 (gene 1558)
Put plainly: LTEA_HepaRG_CYP2C8: Life Technologies and Expression Analysis (LTEA) Assay for CYP2C8 using HepaRG (AID 2283483). The method in brief:
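HepaRG (human liver line), 48 h chemical exposure, 8-pt half-log series from 100 uM, 0.5% DMSO vehicle. Readout: CYP2C8 transcript by qRT-PCR, housekeeping-normalized. Bidirectional fit vs DMSO baseline.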

Read-out in a further experiment: CYP2C9 (gene 1559)
Put plainly: LTEA_HepaRG_CYP2C9: Life Technologies and Expression Analysis (LTEA) Assay for CYP2C9 using HepaRG (AID 2283484). The method in brief: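 HepaRG, 48 h dosing, 8-pt half-log series, top 100 uM, 0.5% DMSO vehicle. Read-out: CYP2C9 transcript by TaqMan qRT-PCR, housekeeping-normalized (ACTB/GAPDH/POLR2A). Gain or loss fitted vs DMSO baseline.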

Read-out in another experiment: CYP2E1 (gene 1571)
Put plainly: LTEA_HepaRG_CYP2E1: Life Technologies and Expression Analysis (LTEA) Assay for CYP2E1 using HepaRG (AID 2283485). A digest of the protocol: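 CYP2E1 transcript measured by Fluidigm qRT-PCR against three housekeeping genes in human HepaRG cells treated 48 h (top 100 uM, half-log steps, 0.5% DMSO vehicle). Gain or loss fitted relative to DMSO baseline.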

Read-out in another experiment: CYP4A11 (gene 1579)
Put plainly: LTEA_HepaRG_CYP4A11: Life Technologies and Expression Analysis (LTEA) Assay for CYP4A11 using HepaRG (AID 2283486). A digest of the protocol:
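Differentiated HepaRG cells, 48 h after plating, exposed in duplicate for 48 h to 8 half-log concentrations up to 100 uM in 0.5% DMSO in serum-free induction medium. CYP4A11 mRNA measured by TaqMan qRT-PCR, normalized to ACTB, GAPDH and POLR2A.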

Read-out in experiment [9]: Cytochrome P450 3A4 (Homo sapiens) (UniProt P08684)
Put plainly: LTEA_HepaRG_CYP3A4: Life Technologies and Expression Analysis (LTEA) Assay for CYP3A4 using HepaRG (AID 2283487). The method in brief: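 HepaRG, 48 h exposure, 8-pt CRC from 100 uM (half-log), 0.5% DMSO, duplicates; serum-free induction medium. Readout: CYP3A4 mRNA, qRT-PCR, ACTB/GAPDH/POLR2A normalization. Bidirectional fit vs DMSO.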

Read-out in experiment [10]: DNA damage-inducible transcript 3 (DDIT3), DDIT3 (gene 1649)
Kind of experiment: LTEA_HepaRG_DDIT3: Life Technologies and Expression Analysis (LTEA) Assay for DNA damage-inducible transcript 3 (DDIT3) using HepaRG (AID 2283488). The method in brief:
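DDIT3 transcript was quantified by qRT-PCR with ACTB/GAPDH/POLR2A normalization after 48 h chemical treatment of differentiated HepaRG cells in 0.5% DMSO. Dosing was eight-point, half-log, top 100 uM, duplicate wells. Curves fitted bidirectionally versus DMSO.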

Read-out in experiment [11]: Pro-epidermal growth factor (Homo sapiens) (UniProt P01133)
Put plainly: LTEA_HepaRG_EGF: Life Technologies and Expression Analysis (LTEA) Assay for Epidermal growth factor (EGF) using HepaRG (AID 2283489). A digest of the protocol:
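HepaRG cells (~100,000/well, 48 h pre-culture) exposed in duplicate for 48 h in serum-free induction medium to 8 half-log concentrations up to 100 uM in 0.5% DMSO. EGF mRNA by qRT-PCR, normalized to ACTB/GAPDH/POLR2A; bidirectional fit versus DMSO.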

Read-out in a further experiment: Caspase-3 (Homo sapiens) (UniProt P42574)
Put plainly: LTEA_HepaRG_CASP3: Life Technologies and Expression Analysis (LTEA) Assay for cysteine-aspartic acid protease (CASP3) using HepaRG (AID 2283477). A digest of the protocol: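 Differentiated HepaRG cells, plated 48 h, were treated in duplicate in serum-free induction medium for 48 h with eight half-log concentrations up to 100 uM in 0.5% DMSO. CASP3 mRNA measured by qRT-PCR, normalized to ACTB, GAPDH, POLR2A.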

Caspase-3 (Homo sapiens), sequence (P42574 whole entry, looked up): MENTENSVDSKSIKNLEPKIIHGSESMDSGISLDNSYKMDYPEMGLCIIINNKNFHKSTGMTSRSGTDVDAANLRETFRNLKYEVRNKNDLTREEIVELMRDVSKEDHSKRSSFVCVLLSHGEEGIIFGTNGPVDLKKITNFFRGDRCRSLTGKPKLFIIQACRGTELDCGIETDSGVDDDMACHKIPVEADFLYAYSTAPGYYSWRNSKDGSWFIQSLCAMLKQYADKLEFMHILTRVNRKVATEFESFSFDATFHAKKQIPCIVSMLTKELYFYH
Cytochrome P450 3A4 (Homo sapiens), sequence (P08684 whole entry, looked up): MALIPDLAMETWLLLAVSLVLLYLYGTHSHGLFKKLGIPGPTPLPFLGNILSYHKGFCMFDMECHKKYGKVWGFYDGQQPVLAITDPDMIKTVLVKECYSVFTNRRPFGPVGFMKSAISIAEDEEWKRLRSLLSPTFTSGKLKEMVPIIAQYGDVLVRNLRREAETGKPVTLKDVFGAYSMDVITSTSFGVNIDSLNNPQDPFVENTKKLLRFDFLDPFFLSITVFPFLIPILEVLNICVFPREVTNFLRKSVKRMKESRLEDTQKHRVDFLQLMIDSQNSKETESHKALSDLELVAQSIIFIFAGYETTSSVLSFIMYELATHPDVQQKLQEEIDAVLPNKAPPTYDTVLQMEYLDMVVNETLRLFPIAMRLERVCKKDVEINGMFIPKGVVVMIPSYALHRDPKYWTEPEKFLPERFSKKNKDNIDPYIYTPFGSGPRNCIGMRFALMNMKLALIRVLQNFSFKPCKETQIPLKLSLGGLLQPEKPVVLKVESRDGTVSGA
Cytochrome P450 2C19 (Homo sapiens), sequence (P33261 whole entry, looked up): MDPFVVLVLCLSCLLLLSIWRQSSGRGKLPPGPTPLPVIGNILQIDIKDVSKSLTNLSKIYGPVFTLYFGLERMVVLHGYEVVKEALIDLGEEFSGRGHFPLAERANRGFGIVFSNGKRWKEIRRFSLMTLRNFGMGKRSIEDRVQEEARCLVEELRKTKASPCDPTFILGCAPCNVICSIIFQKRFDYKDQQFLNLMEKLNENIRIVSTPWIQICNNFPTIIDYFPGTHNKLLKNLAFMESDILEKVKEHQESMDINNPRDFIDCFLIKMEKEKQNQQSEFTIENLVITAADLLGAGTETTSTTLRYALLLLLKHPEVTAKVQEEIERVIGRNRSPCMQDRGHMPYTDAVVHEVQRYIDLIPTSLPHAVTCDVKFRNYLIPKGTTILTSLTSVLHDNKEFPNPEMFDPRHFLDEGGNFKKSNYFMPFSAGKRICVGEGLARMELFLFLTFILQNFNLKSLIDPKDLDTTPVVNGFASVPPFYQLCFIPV

On to `CCc1ccc(C(=O)NN(C(=O)c2cc(C)cc(C)c2)C(C)(C)C)cc1`, for which the molecule was classed as inactive (in experiment [1]; in experiment [2]; with BCL2L11 (gene 10018); in experiment [4]; in [5]; in experiment [6]). Also, the molecule was classed as inactive (in the experiment with CYP2C9 (gene 1559); in experiment [10]; in experiment [11]). The AC50 was 50 µM (active) in experiment [3]; 92.4 µM (active) in experiment [7]; 2.71 µM (active) in [8]; 12.1 µM (active) with CYP2C8 (gene 1558); 42.4 µM (active) with CYP2E1 (gene 1571); 77.2 µM (active) with CYP4A11 (gene 1579). In [9], the AC50 was 3.75 µM (active).

Regarding `Oc1cc(Cl)ccc1Oc1ccc(Cl)cc1Cl`, the call (in experiment [2]; in experiment [3]; with BCL2L11 (gene 10018); in [4]; in the experiment with Caspase-3 (Homo sapiens); in experiment [5]) was inactive. Further, the molecule was called inactive (in [6]; in [7]; in experiment [8]; with CYP2C8 (gene 1558); in the experiment with CYP2C9 (gene 1559); with CYP2E1 (gene 1571)). Also, the molecule was called inactive (with CYP4A11 (gene 1579); in experiment [9]; in experiment [10]; in experiment [11]). For the same molecule, the AC50 in experiment [3] was 51 µM (active); with BCL2L11 (gene 10018), 51 µM (active); in [4], 10.1 µM (active); in experiment [7] it was 17 µM (active) and 51 µM (active); in experiment [8], 83.2 µM (active); with CYP2C8 (gene 1558), 86.4 µM (active). Further, the AC50 with CYP2C9 (gene 1559) is 93.4 µM (active); with CYP2E1 (gene 1571) it was 92.2 µM (active); with CYP4A11 (gene 1579) it was 51 µM (active) and 79.3 µM (active).
